ZTA counter: ZTA (EBV) inhibition in EBNA-1 counter-screen; P03206; inhibition, % at 11 µM; actives 0.15% (n = 320,000); ZTA-DNA binding, fluorescence polarization; in the data active = inhibition above about 33%
Target sequence (P03206 whole entry, looked up): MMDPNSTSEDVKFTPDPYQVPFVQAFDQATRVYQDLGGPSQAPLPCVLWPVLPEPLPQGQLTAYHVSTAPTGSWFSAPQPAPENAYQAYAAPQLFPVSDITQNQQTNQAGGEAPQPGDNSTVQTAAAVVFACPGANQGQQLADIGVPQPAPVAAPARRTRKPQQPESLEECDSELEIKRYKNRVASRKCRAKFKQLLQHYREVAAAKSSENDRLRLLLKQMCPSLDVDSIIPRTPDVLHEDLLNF
PAFAH1B3 FP inh: inhibitors of human PAFAH1B3. Q15102. recombinant PAFAH1B3, FP-rhodamine probe, fluorescence polarization. inhibition, % at 3.39 µM. actives 0.28% (n = 340,000). AID 492972;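 active = inhibition above the screen-wide average of all tested compounds plus 3 SD, cut at about 25% in these data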;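 also: 0% = enzyme with DMSO only and 100% = wells lacking PAFAH1B3 protein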
Target sequence (Q15102 whole entry, looked up): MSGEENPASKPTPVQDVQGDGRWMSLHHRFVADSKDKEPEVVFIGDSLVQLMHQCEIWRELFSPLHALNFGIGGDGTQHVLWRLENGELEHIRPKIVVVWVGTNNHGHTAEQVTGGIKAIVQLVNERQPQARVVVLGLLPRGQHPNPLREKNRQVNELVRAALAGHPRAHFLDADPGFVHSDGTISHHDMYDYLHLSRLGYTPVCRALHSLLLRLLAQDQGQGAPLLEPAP
PAFAH2 FP inh: PAFAH2 (human) inhibition | Q99487 | recombinant PAFAH2, FP-rhodamine activity probe, fluorescence polarization | inhibition, % at 3.39 µM | actives 0.99% (n = 340,000) | AID 492956;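 active = inhibition above the mean over all tested compounds plus 3 SD, cut at about 30% in these data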;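 also: inhibitors block probe labeling of enzyme so polarization drops; 0% = enzyme with DMSO and 100% = wells lacking PAFAH2 protein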
EBNA-1 inh: blocks EBNA-1 binding to DNA | EBNA-1 DNA binding, fluorescence polarization | inhibition, % at 14.8 µM | actives 0.34% (n = 300,000); in the data active = inhibition above about 28%
PAFAH1B2 FP inh: blocks human PAF acetylhydrolase 1b catalytic subunit 2; P68402; recombinant PAFAH1B2, FP-rhodamine activity probe, fluorescence polarization; inhibition, % at 3.39 µM; actives 1.2% (n = 340,000); AID 492953;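 active = inhibition above the mean of all tested compounds plus 3 SD, cut at about 24% in these data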;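 also: 0% = enzyme with DMSO and 100% = wells lacking PAFAH1B2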
rCAG binder: binds r(CAG) RNA repeats. inhibition, % at 3 µM. r(CAG) RNA repeat, TO-PRO-1 dye displacement fluorescence. actives 1.3% (n = 370,000). AID 651821;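 active = inhibition above the plate cutoff, the mean of all test compounds on that plate plus 3 SD, cut at about 35% in these data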;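 also: 0% = DMSO alone and 100% = 100 µM mitoxantrone as full dye displacement; higher means more dye released from RNA so lower well fluorescence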
The depositor's hits bear a star; x = no result shown; + = active, no number. A selection: hits, their analogues and other compounds. The true share with any hit is near 2.9%.

SMILES | ZTA counter | PAFAH1B3 FP inh | PAFAH2 FP inh | EBNA-1 inh | PAFAH1B2 FP inh | rCAG binder
Oc1c(Cl)cc(Cl)cc1/C=N/c1nccs1 | 3 | 9 | 10 | 1 | 6 | 9
O=C(NCCC1CCCCN1S(=O)(=O)c1ccccc1)C(=O)NCc1ccc(F)cc1 (stereo unspecified) | -15 | 2 | 1 | -3 | 27* | -5
COc1ncc(-c2ccc(N3C(c4ccc([N+](=O)[O-])cc4)=Cc4ccccc4C3CC(C)=O)cc2)cn1 (stereo unspecified) | x | x | x | x | x | 10
O=C1C(O)=C(O)C(=O)c2ccccc21 | -2 | 30* | 15 | 7 | 3 | 5
O=C(COC(=O)c1cc2c(s1)CCC2)Nc1ccc(F)cc1 | 7 | 10 | 87* | -11 | -1 | 21
CCC(C)[C@H](NC(=O)NCCCc1ccccc1)C(=O)OC (stereo partly specified) | 6 | 11 | 8 | -3 | -2 | -7
O=C1c2ccccc2-c2onc3ccc(N4CCCC4)c1c23 | x | 74* | 88* | x | 77* | -256
COC(=O)c1c(-c2cc(C)ccc2C)csc1NC(=O)C1CC=CCC1C(=O)O (stereo unspecified) | 8 | 1 | 13 | 11 | 2 | 30
O=c1c(O[C@H]2O[C@@H](CO)[C@H](O)[C@@H](O)[C@@H]2O)c(-c2ccc(O)cc2)oc2cc(O)cc(O)c12 | 2 | 2 | 2 | x | 3 | 9
CCOc1ccc(C=NNC(=O)c2cc(-c3ccc(Cl)cc3)n[nH]2)cc1 | x | x | x | x | x | 10
CSc1ccccc1NC(=O)COC(=O)c1ccc(-n2nc(C)cc2C)cc1 | x | 7 | 59* | x | 5 | -1
C=CCn1c(=NC(=O)c2sc3ccccc3c2Cl)sc2cc(S(N)(=O)=O)ccc21 | 5 | -11 | -2 | 31* | -12 | x
Cc1ccc(C(c2nnnn2Cc2ccccc2)N2CCN(Cc3ccccc3)CC2)cc1 (stereo unspecified) | -6 | 1 | 0 | 8 | 31* | -7
CC(=O)NC1=C(NC2CCS(=O)(=O)C2)C(=O)c2ccccc2C1=O (stereo unspecified) | 16 | 7 | -2 | 3 | 4 | 3
C#CCNC(=O)C[C@H]1C(=O)N(Cc2ccc(OC)cc2)C2=CCCCC[C@@]21C(=O)OC | x | x | x | x | x | 0
Cc1ccc(-n2cc(CNCC3CC(=O)N(C4CC4)C3)c(-c3cccc(C)c3)n2)cc1 (stereo unspecified) | -9 | -2 | -5 | 12 | 8 | -5
Nc1cccc(C2=Nc3cccc4cccc(c34)N2)c1 | 4 | 33* | -13 | 0 | 25* | 11
Cc1ccc2oc(-c3ccc(C)c(NC(=S)NC(=O)c4cccs4)c3)nc2c1 | -12 | -4 | 1 | 29* | -8 | 2
COc1ccc2[nH]c(C(=O)O)c(NS(=O)(=O)c3ccc(F)cc3)c2c1 | 0 | 8 | 5 | -2 | 27* | 14
Cc1cc(C)cc([C@H]2C[C@]34CN(Cc5ccccc5)S(=O)(=O)[C@H]3C[C@H]2O4)c1 | x | x | x | x | x | 2
Nc1[nH]c(C(=O)c2ccccc2)c(-c2ccc(Cl)cc2Cl)c1C(=O)NCCc1c[nH]c2ccccc12 | x | x | x | x | x | 14
N#Cc1ccc(NCCCN2CCC(C(O)(c3ccccc3)c3ccccc3)CC2)cc1 | x | x | x | x | x | -1
CCN(CC)CCn1c(SCC(=O)Nc2ccc3c(c2)CCC3)nc2ccccc2c1=O | -17 | -6 | 6 | x | 25* | 7
O=C(COC(=O)COc1ccccc1)NC12CC3CC(CC(C3)C1)C2 | -15 | -2 | 2 | x | 25* | -2
C/C(N)=C(/C#N)C(=O)COC(=O)CCSc1ccccc1Cl | -3 | 5 | 0 | -16 | 6 | -1
SMILES | ZTA counter | PAFAH1B3 FP inh | PAFAH2 FP inh | EBNA-1 inh | PAFAH1B2 FP inh | rCAG binder
Cc1ccc(C(=O)n2ccc3ccc(-c4ccc5ccn(Cc6ccccc6)c5c4)cc32)cc1 | x | x | x | x | x | 15
COc1ccc(Cn2ccc3ccc(-c4ccc5ccn(C(=O)C6CCCCC6)c5c4)cc32)cc1 | x | x | x | x | x | 16
O=C(Nc1cc(C(F)(F)F)cc(C(F)(F)F)c1)O[C@@H]1c2ccccc2[C@@H]2Cc3csc[n+]3[C@H]12 | x | x | x | x | x | 8
Cc1ccc2nc(-c3ccc(Cl)cc3)c(Cc3cccc(F)c3)n2c1 | x | x | x | x | x | 5
O=S(=O)(Nc1ccc2cn[nH]c2c1)c1ccc(Cl)s1 | -9 | 4 | 5 | 4 | -1 | 7
O=C(Nc1cc(S(=O)(=O)N2CCOCC2)ccc1N1CCOCC1)c1ccc(S(=O)(=O)N2CCCCC2)cc1 | -5 | -1 | -2 | -11 | 1 | 1
Cn1nc(C(=O)NCCc2ccc(Cl)cc2)c2c1-c1ccccc1S(=O)(=O)C2 | 8 | 0 | 1 | -2 | 35* | 0
CCC(c1ccccc1)c1nc(-c2ccccn2)no1 (stereo unspecified) | 6 | 10 | 2 | -13 | 27* | -4
CCCCNS(=O)(=O)c1ccc2nc(SCC(=O)Nc3sccc3C#N)[nH]c2c1 | -12 | 6 | -7 | -11 | -1 | 38*
CCOc1ccc(CNc2ccc(N3CCCC3)cc2)cc1 | 86* | 6 | 1 | 79* | 4 | x
COc1ccc(-c2nnn(CC(=O)N(Cc3cccs3)C(C)C(=O)NCCC(C)C)n2)cc1OC (stereo unspecified) | -11 | -2 | -2 | -20 | 3 | 4
COc1ccc(NC(=O)COC(=O)/C=C/c2ccccc2[N+](=O)[O-])cc1 | -4 | 10 | 63* | 1 | -2 | -2
CCCCn1c(NS(=O)(=O)c2ccccc2)c(S(=O)(=O)c2ccc(C)cc2)c2nc3ccccc3nc21 | 16 | 66* | 57* | 18 | 36* | 4
Cc1c(O)ccc(/C(Cc2ccc3ccccc3n2)=N\O)c1O | -6 | 53* | 28 | 15 | 29* | -3
O=S(c1ccccc1)C(c1ccccc1)c1ccccc1 (stereo unspecified) | x | 13 | 4 | x | 24* | -1
CCCCNC(=O)C1C(c2ccc(OC)cc2)=Nc2ccccc2N1C(=O)Cc1cc(OC)cc(OC)c1 (stereo unspecified) | x | x | x | x | x | 3
CCOc1ccc2c(c1)S/C(=C\c1cccs1)C(=O)N2 | 13 | 8 | 19 | 8 | 0 | 6
CCN(CC)c1ccc(N=Cc2ccccc2[N+](=O)[O-])cc1 | + | 10 | 4 | 177* | 0 | 8
CCOc1cc(C=O)ccc1OCCSc1ccc(Cl)cc1 | 8 | -1 | -2 | 8 | 54* | -4
O=C(CCN1C(=O)/C(=C/c2ccccc2)SC1=S)N[C@@H](CO)Cc1ccccc1 | -3 | 3 | -5 | 1 | 43* | 3
COc1cccc(/C=N/NC(=O)C(=O)Nc2ccccc2OC(F)(F)C(F)F)c1O | 0 | 27* | 35* | -16 | 5 | 9
COC(=O)[C@]12C[C@H](CC(=O)NCCc3ccccc3OC)C(=O)N(Cc3ccc4c(c3)OCO4)C1=C[C@H](C(C)(C)C)O[C@@H]2C | x | x | x | x | x | 2
CCCN1CCC(=NNC(=O)c2ccc(Br)o2)CC1 | 18 | -2 | 3 | 13 | -2 | -1
CC(=O)C1=C(C)NC(SCC(=O)c2ccc(-c3ccccc3)cc2)=C(C#N)C1c1cccnc1 (stereo unspecified) | 4 | x | x | 36* | x | x
Cc1ccc(SCC(=O)O/N=C(\N)c2cccnc2)cc1 | 3 | 4 | 0 | -6 | 75* | x
